Experimental data as given in the supplement of paper PMC12494721.
Structures can show the parent of a compound that is named as a salt.

Columns and labels:
Details in all cases: incubation time: 27 h, anaerobic, 37 °C;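 for the amine columns active = adjusted P below 0.05 in both replicates with a change the same way and a mean fold change under 0.8 or over 1.25; inactive = the rest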
[1] = tested on: Clostridium sporogenes DSM 1664; experiment: growth (OD595) fold change vs plate DMSO controls (fold change (ratio)); higher = more growth
How it was run: (§1)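 Growth is the fold change relative to the median of plate DMSO controls. Readings came from anaerobic mGAM cultures in 96-well plates grown for 27 h at 37 °C and read at 595 nm. They were blank-subtracted, corrected for compound background with 20 µM compound solutions in water, and converted to OD with a calibration factor of 5. Values are means of 2 biological replicates, and fold changes above 1.5 were set to NA.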

Escherichia coli IAI1 [2] = experiment: as above
How it was run: as §1

[3] = tested on: Klebsiella aerogenes DSM 30053; experiment: as above
How it was run: as §1

[4] = tested on: Ruminococcus gnavus DSM 108212; experiment: as above
How it was run: as §1

[5] = tested on: Klebsiella aerogenes DSM 30053; experiment: fold change of Histamine concentration vs plate DMSO controls (fold change (ratio)); higher = more amine produced, active = hit call of the paper (significant change in both replicates, either direction)
How it was run: (§2)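 Amines were quantified by LC–triple-quadrupole MS in dynamic MRM mode against external calibration curves, with drift correction within each batch. The samples were whole anaerobic mGAM cultures of four gut bacterial strains, grown for 27 h at 37 °C in 80 µL wells and extracted with cold acetonitrile/methanol with 0.1% formic acid, then centrifuged. Values are reported as fold change over DMSO controls on the same plate. The mean of 2 biological replicates is given.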

[6] = tested on: Clostridium sporogenes DSM 1664; experiment: fold change of Tryptamine concentration vs plate DMSO controls (fold change (ratio)); higher = more amine produced, active = hit call of the paper (significant change in both replicates, either direction)
How it was run: as §2

[7] = tested on: Ruminococcus gnavus DSM 108212; experiment: as above
How it was run: as §2

Escherichia coli IAI1 [8] = experiment: fold change of Putrescine concentration vs plate DMSO controls (fold change (ratio)); higher = more amine produced, active = hit call of the paper (significant change in both replicates, either direction)
How it was run: as §2

[9] = tested on: Klebsiella aerogenes DSM 30053; experiment: as above
How it was run: as §2

Escherichia coli IAI1 [10] = experiment: fold change of Cadaverine concentration vs plate DMSO controls (fold change (ratio)); higher = more amine produced, active = hit call of the paper (significant change in both replicates, either direction)
How it was run: as §2

[11] = tested on: Klebsiella aerogenes DSM 30053; experiment: as above
How it was run: as §2

[12] = tested on: Ruminococcus gnavus DSM 108212; experiment: fold change of 2-Phenylethylamine concentration vs plate DMSO controls (fold change (ratio)); higher = more amine produced, active = hit call of the paper (significant change in both replicates, either direction)
How it was run: as §2

Compound | growth [1] | growth (Escherichia coli IAI1 [2]) | growth [3] | growth [4] | fold change of Histamine concentration [5] | fold change of Tryptamine concentration [6] | fold change of Tryptamine concentration [7] | fold change of Putrescine concentration (Escherichia coli IAI1 [8]) | fold change of Putrescine concentration [9] | fold change of Cadaverine concentration (Escherichia coli IAI1 [10]) | fold change of Cadaverine concentration [11] | fold change of 2-Phenylethylamine concentration [12]
COc1ccc(-c2cc(=S)ss2)cc1 [Anethole-trithione] (20 µM) | 0.802 | 1.01 | 0.968 | 1.04 | 1.04 (inactive) | 1.18 (inactive) | 1.07 (inactive) | 1.01 (inactive) | 0.972 (inactive) | 1.01 (inactive) | 0.986 (inactive) | 1.07 (inactive)
CCCCNc1ccc(C(=O)OCCOCCOCCOCCOCCOCCOCCOCCOCCOC)cc1 [Benzonatate] (20 µM) | 0.953 | 1.03 | 1.04 | 0.922 | 0.929 (inactive) | 0.96 (inactive) | 0.971 (inactive) | 1 (inactive) | 0.995 (inactive) | 1.04 (inactive) | 1.01 (inactive) | 0.936 (inactive)
CCOC(=O)[C@H](CCc1ccccc1)N[C@@H](C)C(=O)N1C(=O)N(C)C[C@H]1C(=O)O [Imidapril hydrochloride] (20 µM) | 1.19 | 1.05 | 1.05 | 1.2 | 0.963 (inactive) | 0.931 (inactive) | 1.03 (inactive) | 1.05 (inactive) | 0.997 (inactive) | 1.01 (inactive) | 0.989 (inactive) | 1.05 (inactive)
CC(=O)O[C@]1(C(C)=O)CC[C@H]2[C@@H]3C=C(C)C4=CC(=O)CC[C@]4(C)[C@H]3CC[C@@]21C [Megestrol acetate] (20 µM) | 1.03 | 1.1 | 0.998 | 1.07 | 0.981 (inactive) | 1.05 (inactive) | 1.04 (inactive) | 1.2 (inactive) | 0.971 (inactive) | 0.982 (inactive) | 1.01 (inactive) | 1.04 (inactive)
CCCCNC(=O)NS(=O)(=O)c1ccc(C)cc1 [Tolbutamide] (20 µM) | 0.926 | 0.985 | 0.957 | 0.746 | 1.04 (inactive) | 1.02 (inactive) | 1.01 (inactive) | 0.978 (inactive) | 0.988 (inactive) | 1 (inactive) | 1 (inactive) | 1.04 (inactive)
CCOC(=O)[C@H](CCc1ccccc1)N[C@@H](C)C(=O)N1Cc2ccccc2C[C@H]1C(=O)O [Quinapril hydrochloride] (20 µM) | 1.03 | 1.02 | 0.996 | 0.99 | 1.06 (inactive) | 1.07 (inactive) | 1.03 (inactive) | 1.09 (inactive) | 1.04 (inactive) | 0.999 (inactive) | 1.01 (inactive) | 1.03 (inactive)
Cc1ccc(=O)n(-c2ccccc2)c1 [Pirfenidone] (20 µM) | 0.978 | 0.995 | 0.983 | 0.984 | 1.02 (inactive) | 1.04 (inactive) | 0.978 (inactive) | 1.01 (inactive) | 1.01 (inactive) | 1.01 (inactive) | 0.981 (inactive) | 0.958 (inactive)
CC(C)(c1ccc(O)cc1)c1ccc(O)cc1 [Bisphenol A] (20 µM) | 0.972 | 1.04 | 1 | 0.996 | 1.01 (inactive) | 0.959 (inactive) | 0.976 (inactive) | 0.981 (inactive) | 0.988 (inactive) | 0.991 (inactive) | 0.985 (inactive) | 0.942 (inactive)
COc1ccc(CC2c3cc(OC)c(OC)cc3CC[N+]2(C)CCC(=O)OCCCCCOC(=O)CC[N+]2(C)CCc3cc(OC)c(OC)cc3C2Cc2ccc(OC)c(OC)c2)cc1OC (centres undefined) [Atracurium besylate] (20 µM) | 0.945 | 1.13 | 0.964 | 1.13 | 1.01 (inactive) | 1.15 (inactive) | 1.1 (inactive) | 1.09 (inactive) | 0.953 (inactive) | 1 (inactive) | 1.03 (inactive) | 1.05 (inactive)
COc1ccc(NS(=O)(=O)c2ccc(N)cc2)nn1 [Sulfamethoxypyridazine] (20 µM) | 0.883 | 1.01 | 0.983 | 1.01 | 1.06 (inactive) | 1.03 (inactive) | 1.17 (inactive) | 1.02 (inactive) | 1.03 (inactive) | 1.07 (inactive) | 1.1 (inactive) | 1.44 (inactive)
COC(=O)[C@H](Cc1ccccc1)NC(=O)[C@@H](N)CC(=O)O [Aspartame] (50 µM) | 1.05 | 0.921 | 0.997 | 1.01 | 1.03 (inactive) | 0.944 (inactive) | 1.01 (inactive) | 0.968 (inactive) | 1.01 (inactive) | 1.04 (inactive) | 0.99 (inactive) | 1.04 (inactive)
Cc1ccc(S(=O)(=O)NC(=O)NN2CCCCCC2)cc1 [Tolazamide] (20 µM) | 0.935 | 1.09 | 1.04 | 1.19 | 0.975 (inactive) | 1.02 (inactive) | 1.14 (inactive) | 1.05 (inactive) | 0.974 (inactive) | 1.02 (inactive) | 1.02 (inactive) | 1.18 (inactive)
